# Reference: the supplement of paper PMC3414501
# Structures can show the parent of a compound that is named as a salt.
# Key:
# [1] = test system: S. cerevisiae SK1 pCDA2-eGFP (USY613), sporulating; assay: CDA2-GFP sporulation assay sensitivity score (z-score vs DMSO controls); higher = stronger inhibition of sporulation, active = hit call of the paper;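 further: active if sensitivity score above 5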
# [2] = test system: S. cerevisiae AD1-9 (efflux-pump deficient), vegetative growth in YPD; assay: growth sensitivity score (doubling time z-score vs DMSO controls); higher = slower growth, strongly negative scores also mark growth inhibition (complete suppression), active = hit call of the paper
# How it was run: (§1)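 Optical density of Saccharomyces cerevisiae cultures in microtiter plates was followed every 15 min for 24 hours after seeding at an OD600 of 0.065. Eight solvent-only wells were run per experiment. Growth sensitivity scores were found by subtracting the solvent-only mean from the compound mean and dividing by the solvent-only standard deviation.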
# [3] = test system: S. cerevisiae BY4741 (wild-type), vegetative growth in YPD; assay: as above
# How it was run: as §1
# [4] = stock concentration (mM, diluted 1:100): 10
# [5] = stock concentration (mM, diluted 1:100): 8.7
# [6] = stock concentration (mM, diluted 1:100): 19.9
# [7] = stock concentration (mM, diluted 1:100): 10.1
# [8] = stock concentration (mM, diluted 1:100): 8.9
smiles,measurement,setting,value
OC1CCCCC1N1CCC(c2ccccc2)CC1 (centres undefined) [Vesamicol hydrochloride],CDA2-GFP sporulation assay sensitivity score,[1]; [4],1.08 (inactive)
same,growth sensitivity score,[2]; [4],-0.57 (inactive)
same,growth sensitivity score,[3]; [4],-0.16 (inactive)
CC(=O)O[C@H]1C[C@@H]2CC[C@@H]3[C@H](CC[C@@]4(C)[C@H]3C[C@H]([N+]3(C)CCCCC3)[C@@H]4OC(C)=O)[C@@]2(C)C[C@@H]1[N+]1(C)CCCCC1 [Pancuronium],CDA2-GFP sporulation assay sensitivity score,[1]; [5],2.51 (inactive)
same,growth sensitivity score,[2]; [5],-8.57
same,growth sensitivity score,[3]; [5],-0.39 (inactive)
Cc1nnc2n1-c1ccc(Cl)cc1C(c1ccccc1)=NC2 [Alprazolam],CDA2-GFP sporulation assay sensitivity score,[1]; [4],0.37 (inactive)
same,growth sensitivity score,[2]; [4],5.38 (active)
same,growth sensitivity score,[3]; [4],0.23 (inactive)
Cc1ccc(-c2nc3ccc(C)cn3c2CC(=O)N(C)C)cc1 [Zolpidem tartrate],CDA2-GFP sporulation assay sensitivity score,[1]; [6],1.79 (inactive)
same,growth sensitivity score,[2]; [6],-1.48 (inactive)
same,growth sensitivity score,[3]; [6],-0.6 (inactive)
C=C1C[C@@H]2[C@H](CC[C@]3(C)C(=O)CC[C@@H]23)[C@@]2(C)C=CC(=O)C=C12 [Exemestane],CDA2-GFP sporulation assay sensitivity score,[1]; [4],7.73 (active)
same,growth sensitivity score,[2]; [4],4.58 (active)
same,growth sensitivity score,[3]; [4],0.77 (inactive)
CNCC(O)c1ccc(O)cc1 (centres undefined) [Synephrine],CDA2-GFP sporulation assay sensitivity score,[1]; [4],4.04 (inactive)
same,growth sensitivity score,[2]; [4],0.18 (inactive)
same,growth sensitivity score,[3]; [4],-1.07 (inactive)
NCCc1ccccn1 [2-(2-aminoethyl)pyridine],CDA2-GFP sporulation assay sensitivity score,[1]; [4],-1.07 (inactive)
same,growth sensitivity score,[2]; [4],-0.62 (inactive)
same,growth sensitivity score,[3]; [4],-1.35 (inactive)
C=C(C)CN1CC[C@]23c4c5ccc(O)c4O[C@H]2c2[nH]c4ccccc4c2C[C@@]3(O)C1C5,CDA2-GFP sporulation assay sensitivity score,[1]; [7],4.94 (inactive)
same,growth sensitivity score,[2]; [7],11.1 (active)
same,growth sensitivity score,[3]; [7],0.61 (inactive)
C[C@]12CC[C@H](O)CC1=CC[C@@H]1[C@@H]2CC[C@]2(C)C(=O)CC[C@@H]12 [Dehydroepiandrosterone],CDA2-GFP sporulation assay sensitivity score,[1]; [4],15.7 (active)
same,growth sensitivity score,[2]; [4],70.9 (active)
same,growth sensitivity score,[3]; [4],7.64 (active)
CCCCC/C=C\C/C=C\C/C=C\C/C=C\CCCC(=O)Nc1ccc(O)cc1,CDA2-GFP sporulation assay sensitivity score,[1]; [4],-4.74 (inactive)
same,growth sensitivity score,[3]; [4],2.55 (active)
C[C@]12CC[C@H](O)CC1=CC[C@@H]1[C@@H]2CC[C@@]2(C)[C@H]1CC[C@]2(C)O [Methylandrostenediol],CDA2-GFP sporulation assay sensitivity score,[1]; [7],0.44 (inactive)
same,growth sensitivity score,[2]; [7],15.1 (active)
same,growth sensitivity score,[3]; [7],0.35 (inactive)
C[N+]1(C)CCN(c2ccccc2)CC1 [Dimethylphenylpiperazinium Iodide],CDA2-GFP sporulation assay sensitivity score,[1]; [4],-0.6 (inactive)
same,growth sensitivity score,[2]; [4],-0.59 (inactive)
same,growth sensitivity score,[3]; [4],-0.67 (inactive)
C[C@]12C/C(=C/O)C(=O)C[C@@H]1CC[C@@H]1[C@@H]2CC[C@@]2(C)[C@H]1CC[C@]2(C)O [Oxymetholone],CDA2-GFP sporulation assay sensitivity score,[1]; [7],1.28 (inactive)
same,growth sensitivity score,[3]; [7],9.13 (active)
COc1cccc(C2(O)CCCCC2CN(C)C)c1 (centres undefined) [Tramadol],CDA2-GFP sporulation assay sensitivity score,[1]; [4],0.06 (inactive)
same,growth sensitivity score,[2]; [4],-0.93 (inactive)
same,growth sensitivity score,[3]; [4],-0.39 (inactive)
COc1cc(N)c(Cl)cc1C(=O)NC1CN2CCC1CC2 (centres undefined) [Zacopride],CDA2-GFP sporulation assay sensitivity score,[1]; [4],2.91 (inactive)
same,growth sensitivity score,[2]; [4],-2.46
same,growth sensitivity score,[3]; [4],-1.3 (inactive)
c1ccc2c(c1)Nc1ccccc1S2 [Phenothiazine],CDA2-GFP sporulation assay sensitivity score,[1]; [4],3.38 (inactive)
same,growth sensitivity score,[2]; [4],11.7 (active)
same,growth sensitivity score,[3]; [4],5.99 (active)
COc1cc2c(cc1OC)[C@@]13CCN4CC5=CCO[C@H]6CC(=O)N2[C@H]1[C@H]6[C@H]5C[C@H]43 [Brucine],CDA2-GFP sporulation assay sensitivity score,[1]; [4],-1.75 (inactive)
same,growth sensitivity score,[2]; [4],-0.99 (inactive)
same,growth sensitivity score,[3]; [4],0.41 (inactive)
CS(=O)(=O)Nc1ccc(Cc2noc(-c3ccc4[nH]cc(CCN)c4c3)n2)cc1,CDA2-GFP sporulation assay sensitivity score,[1]; [4],2.55 (inactive)
same,growth sensitivity score,[2]; [4],-0.07 (inactive)
same,growth sensitivity score,[3]; [4],0.39 (inactive)
O=c1c2ccccc2[se]n1-c1ccccc1 [Ebselen],growth sensitivity score,[2]; [4],-16.9
CC(O)(CS(=O)(=O)c1ccc(F)cc1)C(=O)Nc1ccc(C#N)c(C(F)(F)F)c1 (centres undefined) [Bicalutamide],CDA2-GFP sporulation assay sensitivity score,[1]; [4],0.41 (inactive)
same,growth sensitivity score,[3]; [4],0.66 (inactive)
C[C@H]1CCC[C@H](O)CCCCCc2cc(O)cc(O)c2C(=O)O1 [Zeranol],CDA2-GFP sporulation assay sensitivity score,[1]; [4],-2.75 (inactive)
same,growth sensitivity score,[2]; [4],18.3 (active)
same,growth sensitivity score,[3]; [4],1.77 (inactive)
CNC(=O)Oc1ccc2c(c1)[C@]1(C)CCN(C)[C@@H]1N2C [Physostigmine],CDA2-GFP sporulation assay sensitivity score,[1]; [4],0.21 (inactive)
same,growth sensitivity score,[2]; [4],-0.52 (inactive)
same,growth sensitivity score,[3]; [4],-1.51 (inactive)
COc1ccc(CCN)cc1OC [Homoveratrylamine],CDA2-GFP sporulation assay sensitivity score,[1]; [4],-0.12 (inactive)
same,growth sensitivity score,[2]; [4],-1.46 (inactive)
same,growth sensitivity score,[3]; [4],-1.07 (inactive)
Oc1ccc2c3c1O[C@H]1c4[nH]c5ccccc5c4C[C@@]4(O)[C@@H](C2)N(CC2CC2)CC[C@]314 [Naltrindole],CDA2-GFP sporulation assay sensitivity score,[1]; [4],3.11 (inactive)
same,growth sensitivity score,[2]; [4],-3.12
same,growth sensitivity score,[3]; [4],-1.11 (inactive)
C[C@]12CC[C@H]3[C@@H](CCC4=CC(=O)CC[C@@]43C)[C@@H]1CC[C@@H]2O [Testosterone],CDA2-GFP sporulation assay sensitivity score,[1]; [4],21.1 (active)
same,growth sensitivity score,[2]; [4],44.5 (active)
same,growth sensitivity score,[3]; [4],4.61 (active)
C[C@]12CCC(=O)C[C@@H]1CC[C@@H]1[C@@H]2CC[C@@]2(C)[C@H]1CC[C@]2(C)O [Mestanolone],CDA2-GFP sporulation assay sensitivity score,[1]; [7],0.79 (inactive)
same,growth sensitivity score,[2]; [7],2.2 (active)
same,growth sensitivity score,[3]; [7],-0.15 (inactive)
CN1C(=O)CN=C(c2ccccc2)c2cc(Cl)ccc21 [Diazepam],CDA2-GFP sporulation assay sensitivity score,[1]; [4],4.97 (inactive)
same,growth sensitivity score,[2]; [4],5.55 (active)
same,growth sensitivity score,[3]; [4],2.97 (active)
COc1ccc(C(CN(C)C)C2(O)CCCCC2)cc1 (centres undefined) [Venlafaxine hydrochloride],CDA2-GFP sporulation assay sensitivity score,[1]; [8],-0.02 (inactive)
same,growth sensitivity score,[2]; [8],-1.06 (inactive)
same,growth sensitivity score,[3]; [8],-0.63 (inactive)
